nsP2pro inh: CHIKV nsP2 protease inhibition, primary qHTS; AID 1964107; actives 1.1% (n = 31,000); Potency, µM (titrated, usually from 24.9 µM), without a hit: top-dose activity change, negative = inhibition, hits mostly inhibitors; FRET peptide cleavage, nsP2pro, fluorescence 1 h; Q8JUX6; also: nearly all actives have a fitted effect of over 60% in size
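Recombinant nsP2pro (150 nM) was preincubated with compound 15 min at room temperature in 10 mM Tris-HCl pH 8.0, 0.01% Tween 20. Peptide 2 FRET substrate (2.5 uM) was then added and fluorescence read after 1 h. Seven-point series, up to 25 uM.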
nsP2 cell sec: inhibits CHIKV nsP2 protease in cells; cell-based CHIKV nsP2 protease reporter assay; AID 1964100; Potency, µM (titrated, usually from 51.1 µM), without a hit: top-dose activity change, negative = inhibition, most hits filed as inhibitors; shares compounds with nsP2pro inh; actives 10% (n = 450); also: nearly all actives have a fitted effect of over 70% in size
NSP2 full ctr: selectivity test for CHIKV nsP2 protease inhibitors: full-length NSP2. shares compounds with nsP2pro inh. Full-length CHIKV NSP2 protease enzymatic counterscreen. Potency, µM (series often up to 50.7 µM), without a hit: at the top dose activity change, negative = inhibition, usual class: inhibitors. actives 39% (n = 410). AID 1964101; also: nearly all actives have a fitted effect of over 65% in size
Furin counter: inhibits human furin in a CHIKV nsP2 protease selectivity counterscreen | Potency, µM (top dose mostly 50.6 µM), without a hit: at the top dose activity change, negative = inhibition, hits mostly inhibitors | actives 6% (n = 410) | Recombinant human furin enzymatic counterscreen, fluorogenic substrate | shares compounds with nsP2pro inh
Target sequence (P09958 whole entry, looked up): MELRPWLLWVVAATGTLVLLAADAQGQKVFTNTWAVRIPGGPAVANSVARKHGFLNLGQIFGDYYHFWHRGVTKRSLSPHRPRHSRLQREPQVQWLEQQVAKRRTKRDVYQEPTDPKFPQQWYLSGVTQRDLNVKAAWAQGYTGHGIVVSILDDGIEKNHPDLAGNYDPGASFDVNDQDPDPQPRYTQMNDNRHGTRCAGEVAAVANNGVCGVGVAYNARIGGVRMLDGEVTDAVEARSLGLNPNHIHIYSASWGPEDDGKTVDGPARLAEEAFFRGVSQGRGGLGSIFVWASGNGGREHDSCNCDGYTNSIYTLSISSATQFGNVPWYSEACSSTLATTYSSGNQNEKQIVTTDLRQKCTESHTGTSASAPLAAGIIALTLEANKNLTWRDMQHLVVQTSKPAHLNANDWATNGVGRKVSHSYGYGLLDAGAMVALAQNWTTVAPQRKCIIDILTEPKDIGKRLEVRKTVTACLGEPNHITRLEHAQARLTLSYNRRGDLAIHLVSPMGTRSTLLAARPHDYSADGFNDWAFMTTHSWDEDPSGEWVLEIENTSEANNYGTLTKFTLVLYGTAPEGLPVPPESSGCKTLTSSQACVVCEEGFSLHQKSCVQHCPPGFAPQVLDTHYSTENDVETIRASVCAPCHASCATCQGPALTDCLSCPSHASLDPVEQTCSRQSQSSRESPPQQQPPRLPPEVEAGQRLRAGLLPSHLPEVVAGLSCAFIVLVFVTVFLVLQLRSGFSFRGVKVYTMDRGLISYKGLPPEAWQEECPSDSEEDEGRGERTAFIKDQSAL
nsP2 NS23 pep: selectivity test for CHIKV nsP2 protease inhibitors: endogenous NS2/3 peptide; Potency, µM (highest dose often 51 µM), for the others: top-dose activity change, negative = inhibition, hits mostly inhibitors; Purified CHIKV nsP2 protease, endogenous NS2/3 peptide cleavage; actives 34% (n = 410); shares compounds with nsP2pro inh; also: nearly all actives have a fitted effect of over 55% in size
Papain counter: selectivity counter-screen for CHIKV nsP2 protease inhibitors: papain; shares compounds with nsP2pro inh; purified papain protease activity, enzymatic inhibition; Potency, µM (series often up to 51 µM), for the others: at the highest dose activity change, negative = inhibition, usual class: inhibitors; actives 5% (n = 410); AID 1964104
nsP2pro confirm: CHIKV nsP2 protease inhibition, confirmatory qHTS | shares compounds with nsP2pro inh | CHIKV nsP2 protease enzymatic activity, qHTS | Potency, µM (highest dose often 25.5 µM), for the others: at the highest dose activity change, negative = inhibition, hits mostly inhibitors | actives 43% (n = 410); also: nearly all actives have a fitted effect of over 75% in size
HCV NS3 counter: inhibits HCV NS3/4A protease in an nsP2pro selectivity counterscreen. shares compounds with nsP2pro inh. HCV NS3/4A protease biochemical counterscreen. Potency, µM (series often up to 50.9 µM), most hits filed as inhibitors. actives 20% (n = 410). AID 1964106; also: nearly all actives have a fitted effect of over 55% in size
Numbers without * were called inactive; i = inactive; ? = inconclusive; [ ] = remark or other dose. Many of the other results were omitted from the sample, so hits are more common in it than they were. Calls follow the shape of the full dose curve. % is scaled to controls: 0 for no effect and ±100 for the full control effect; potency is read from the fitted curve at half-maximal effect.

SMILES | nsP2pro inh | others
COc1ccc(C2(C(=O)N3C[C@@H](CO)[C@H](c4ccccn4)C3)CC2)cc1 | 1.8%
C=C(C)CNc1ccc(C(C)C(=O)O)cc1 (stereo not drawn) | 8.81µM* | nsP2 cell sec=1.5%;NSP2 full ctr=-5.4%;Furin counter=-5.3%;nsP2 NS23 pep=-14.0%;Papain counter=-5.1%;nsP2pro confirm=-16.0%;HCV NS3 counter=i
CC(=O)OC1C(O)C2C(C)C3=CC(=O)OC3(O)CC2C2(C)CCCC(C)(CO)C12 (stereo not drawn) | -2.9%[10 µM]
CC(=O)OCC1=C(C(=O)O)N2C(=O)[C@@H](NC(=O)CC#N)[C@H]2SC1 | -11.1%
O=C1NC(Cc2c[nH]c3ccccc23)C(=O)NC1Cc1c[nH]c2ccccc12 (stereo not drawn) | 6.1µM* | nsP2 cell sec=-1.4%[33.5 µM];NSP2 full ctr=-15.4%[33.5 µM];Furin counter=-4.7%[33.5 µM];nsP2 NS23 pep=-20.6%[33.5 µM];Papain counter=?;nsP2pro confirm=-39.3%[16.7 µM];HCV NS3 counter=i
CC1(C)SCCN(S(=O)(=O)c2ccc(Oc3ccncc3)cc2)[C@H]1C(=O)NO | 0.2%
Cc1nn(-c2ccc(F)cc2)c(-n2cccc2)c1C(=O)N1CCCCC1C (stereo not drawn) | -28.7%
O=C(Nc1ccccc1)Nc1ccc2n(c1=O)C[C@H]1C[C@@H]2CN(C(=O)c2ccccc2)C1 | -18.8%[39.2 µM]
CCOc1ccc(CCNC(=O)c2cc3ncccc3n2Cc2cccc(C)n2)cc1OCC | i
CCn1cc(-c2cccc(C(F)(F)F)c2)c2sc(C(N)=NC3CCS(=O)(=O)CC3)cc2c1=O | 36.6%
Cc1ccnc(NC(=S)N2CCc3cccc(C(F)(F)F)c3C2)c1 | i
C=C1CCN([C@H](C)[C@](O)(Cn2cncn2)c2ccc(F)cc2F)CC1 | -2.9%
O=C(c1ccc2ncccc2c1)N1CC(n2ccnc2)C1 | i
CCNC(=O)c1ccc(-c2ccc3ncnc(NCc4nc(C)cs4)c3c2)o1 | i
O=C(O)c1cc(O)c2c(c1)[O][Bi][O]2 | -4.1%[0.199 µM]
COC(=O)c1ccc(COCC2=CC(C)(C)Oc3ccc(OC)cc32)cc1 | i
Fc1cccc(Br)c1NC1=NCCN1 | -3.0%
CC1C2=CC(=O)OC2(O)CC2C1C(OC(=O)c1ccccc1)C(OC(=O)c1ccccc1)C1(O)C2(C)CCC(O)C1(C)C(=O)O (stereo not drawn) | 2.33µM* | nsP2 cell sec=-2.7%[17.6 µM];NSP2 full ctr=-3.2%[17.3 µM];Furin counter=11.1%[17.3 µM];nsP2 NS23 pep=3.1%[17.2 µM];Papain counter=-4.6%[17.2 µM];nsP2pro confirm=-10.6%[8.62 µM];HCV NS3 counter=i
O=C(O)[C@H]1C2CCC(CC2)[C@@H]1Nc1nc(-c2c[nH]c3ncc(F)cc23)ncc1F | ? | nsP2 cell sec=-10.9%;NSP2 full ctr=-36.2%;Furin counter=-11.1%;nsP2 NS23 pep=i;Papain counter=?;nsP2pro confirm=?;HCV NS3 counter=i
CCCCCC(O)/C=C/[C@@H]1C(CCCCCCC(=O)O)C(=O)C[C@@H]1O (stereo partly drawn) | -1.8%
Cc1ccc(NCCN(C)CCNc2ccnc3cc(Cl)ccc23)c2c(=O)c3ccccc3sc12 | 34.0%[10 µM]
Cc1nc(-c2cn(C3CCCN(C(=O)C(C)Oc4ccccc4)C3)nn2)no1 (stereo not drawn) | i
FC(F)(F)c1ccccc1-c1nc(NCc2cccc3ccccc23)c2ccccc2n1 | -3.2%
CC1CCCCCCCc2cc(O)cc(O)c2C(=O)O1 (stereo not drawn) | 133.7%
CCN(Cc1ccccc1)C(=O)CCC[C@H]1NC[C@@H]2CC1CN(Cc1ccccc1)C2 | 4.6%
SMILES | nsP2pro inh | others
COc1ccc2nc(-c3cccc(OCc4ccccc4)c3)sc2c1 | -4.6%
Cc1cccc(CSc2nc3cccnc3n2Cc2ccc(C(=O)NCc3ccco3)cc2)c1 | -9.5%
Cc1ccc(CN(C)c2ncnc3ccc(-c4ccc(C(=O)O)o4)cc23)o1 | 1.0%
CCCCOc1ccc(C(=O)Nc2ccc(F)cc2F)cc1 | -7.8%
Cc1cnn(-c2cc(N3CCC(n4cc(C5CCCC5)nn4)CC3)ncn2)c1 | i
O=C(NCc1ccc(F)cc1)c1ccc2nnc(-c3cc[nH]c3)n2c1 | -1.0%[39.2 µM]
O=c1cc(-c2ccc(O)c(O)c2O)oc2ccccc12 | -16.4%
COC(=O)C1=C(C)N=C2SC=C(CC(=O)NCCCN3CCCC3=O)N2C1c1ccccc1 (stereo not drawn) | -28.6%
CCCS(=O)(=O)c1ncc(Cl)c(C(=O)N(Cc2ccccc2)Cc2ccco2)n1 | 5.62µM* | nsP2 cell sec=4.61µM*;NSP2 full ctr=18.3µM*;Furin counter=-13.2%;nsP2 NS23 pep=6.51µM*;Papain counter=-0.6%;nsP2pro confirm=4.49µM*;HCV NS3 counter=?
C=C1/C(=C/C=C2\CCC[C@]3(C)[C@@H]([C@H](C)CC[C@@H](O)C(C)C)CC[C@@H]23)C[C@@H](O)C[C@@H]1O | -16.2%
O=C(COc1ccccc1)N1CCC(OCc2ccccc2)C1 (stereo not drawn) | -1.8%
CCCC(=O)N1CCC(N2C(=O)N(Cc3cccnc3)CC23CCOC3)CC1 (stereo not drawn) | 1.0%
O=S(=O)(Nc1cnc2ccccc2c1)c1ccc(NCc2cccc(Cl)c2O)cc1 | -3.6%
N#CC1=C2SCN(C3CCCCC3)CN2C(=O)CC1c1ccc(Cl)cc1 (stereo not drawn) | 72.1%
CCOC(=O)CC(SP(=S)(OC)OC)C(=O)OCC (stereo not drawn) | 8.81µM* | nsP2 cell sec=-23.3%;NSP2 full ctr=23.1µM*;Furin counter=-16.0%;nsP2 NS23 pep=18.3µM*;Papain counter=?;nsP2pro confirm=5.65µM*;HCV NS3 counter=i
O=C(Nc1ccc(N2CCN(CCOc3ccc(Cl)cc3)CC2)c(C(=O)O)c1)c1ccc(F)cc1 | 3.55µM* | nsP2 cell sec=1.7%;NSP2 full ctr=3.26µM*;Furin counter=?;nsP2 NS23 pep=8.19µM*;Papain counter=15.9%;nsP2pro confirm=7.11µM*;HCV NS3 counter=2.06µM*
COc1cc(/C=C/C(=O)O)ccc1O | 13.3%
Cc1cc(C)nc(NC(=S)N2CCN(c3cccc(S(C)(=O)=O)c3)CC2)c1 | -13.1%
Cc1cc(C)nc(NC(=S)N2CCN(c3ccc([N+](=O)[O-])cc3Cl)CC2)c1 | -6.2%
O=C(NCc1ccccc1)c1cnc2n1CCN(Cc1ccccc1)CC2 | i
CCCSc1ncc(Cl)c(C(=O)N(Cc2ccc(Cl)cc2)Cc2ccco2)n1 | 36.6%
O=C(O)c1cccc(-c2noc(-c3ccc(Cl)cc3)n2)c1 | i
O=C(NC1CCCCC1)N1Cc2[nH]cnc2C[C@H]1c1nc(-c2ccc(Cl)cc2)no1 | 4.47µM* | nsP2 cell sec=56.3%;NSP2 full ctr=33.5µM*;Furin counter=-9.4%;nsP2 NS23 pep=?;Papain counter=-9.5%;nsP2pro confirm=10.3µM*;HCV NS3 counter=i
CCCCCCCCCCCCCCCC(=O)O | -15.3%
CCOC(=O)C1=C(C)NC(C)=C(C(=O)OCC)C1c1ccccc1/C=C/C(=O)OC(C)(C)C | -20.9%

Compound activity deposited in PubChem BioAssay by National Center for Advancing Translational Sciences (NCATS).
